Laboratory results published in the supplement of paper PMC6805474.

tested on: Schistosoma mansoni schistosomula (LE); test: XTT viability relative to DMSO control; higher = more viable (less active); settings: 72 h; 10 µM
Experimental: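 XTT/PMS was then added for a further 24 h (72 h total) and A450 was read. % viability = (sample - heat-killed control)/(DMSO control - heat-killed control) x 100, from duplicate wells in two independent experiments.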

| Structure (SMILES) | XTT viability |
| --- | --- |
| Cc1ccc2cc(C3NC(=O)c4ccccc4N3)c(Cl)nc2c1 (stereo not given) | 99% |
| CN1CCCC1CCO[C@](C)(c1ccccc1)c1ccc(Cl)cc1 (stereo not given in full) | 46.6% |
| CC(=O)NCC1CN(c2ccc(-c3ccc(CNCc4cn[nH]n4)cc3)c(F)c2)C(=O)O1 (stereo not given) | 108% |
| COc1ccccc1OCCCCn1c(C2CC2)nc2ccccc21 | 76% |
| O=C(OCc1ccccc1)N1CCC(c2cc(-c3ccncc3)c(-c3ccc(F)cc3)[nH]2)CC1 | 124% |
| Cc1ccc2c(c1C)NC(=O)C21NN=C(c2ccccc2)S1 (stereo not given) | 125% |
| CNCCC(Oc1ccc(C(F)(F)F)cc1)c1ccccc1 (stereo not given) | 20.4% |
| COc1cccc(NC(=O)c2c(NC(=O)c3cccnc3)sc3c2CCC3)c1 | 94.4% |
| N#Cc1ccc(-c2ccc(OCC(N)=O)cc2)cc1 | 73.9% |
| CC(C)N=c1cc2n(-c3ccc(Cl)cc3)c3ccccc3nc-2cc1Nc1ccc(Cl)cc1 | 16.6% |
| Cc1ccc2[nH]c3c(NCCN(C)C)ncnc3c2c1 | 72.5% |
| CS(=O)(=O)c1cccc(-c2cnc3[nH]cc(-c4ccc(CCC(=O)O)cc4)c3c2)c1 | 86.9% |
| CC(C)(C)n1nc(-c2ccccc2)c2c(N)ncnc21 | 106% |
| Cc1cc(OCC(=O)Nc2ccc(C(C)C)cc2)n(C)c(=O)c1C#N | 82.3% |
| N=C(N)Nc1ccc(-c2ccc(-c3ccc(N=C(N)N)c(Cl)c3)o2)cc1Cl | 89.7% |
| COc1ccccc1C(C)NCC(=O)Nc1cc(C(F)(F)F)ccc1Cl (stereo not given) | 67.7% |
| COc1cccc(-n2nnnc2S(C)(=O)=O)c1 | -0.214% |
| Cc1ccc2nc(Cl)c(CNCc3cccs3)cc2c1 | 83.2% |
| CC(C)C(NC(=O)Cc1cccc2ccccc12)C(=O)Nc1cccc(C#N)c1 (stereo not given) | 68.8% |
| c1ccc(C[C@@H]2CN(c3nccc(Oc4ccc(-n5ccnc5)cc4)n3)CCN2)cc1 | 94.4% |

| Structure (SMILES) | XTT viability |
| --- | --- |
| N=C(N)c1ccc(-c2cc(-c3ccccc3)on2)cc1 | 91.6% |
| Nc1ncc(Br)cc1-c1nc2cc(Cl)cnc2[nH]1 | 131% |
| c1ccc(-c2nc(NC3CCCCC3)cc(C3CC3)n2)nc1 | 16.4% |
| COC(=O)c1c(NC(=O)c2cc3ccccc3oc2=O)sc2c1CCN(Cc1ccccc1)C2 | 76.3% |
| O=C1[C@@H](Oc2ccccc2)[C@@H](c2ccc(Cl)cc2)N1CCn1cnc2c(NCc3ccccc3)ncnc21 | 68.1% |
| O=C(Nc1ccc(N2CCNCC2)nc1)c1oc(-c2ccccc2)nc1C(F)(F)F | 69.7% |
| CCCCc1ccc(NC(=O)Nc2ccc(O[C@H]3CCCC[C@@H]3N(C)c3ccccc3)c(F)c2)cc1 | 33.7% |
| COc1cccc(-c2cc3c(Nc4cccnc4)nccc3[nH]2)c1 | 104% |
| c1coc(CNc2nc(N3CCCCC3)nc3ccccc23)c1 | 99.5% |
| COc1ccc(Cl)cc1NC(=O)CN(C)C(=O)c1cnn(-c2ccccc2)n1 | 78.4% |
| Nc1ccc(C(=O)Nc2ccc(-c3nc4ccccc4o3)cc2)cc1 | 64.2% |
| O=C(CN1CCOCC1)Nc1ccc2ncnc(Nc3ccc(OCc4cccc(F)c4)c(Cl)c3)c2c1 | 125% |
| Nc1ncc(-c2cn[nH]c2)cc1-c1nc2cc(Cl)cnc2[nH]1 | 94.4% |
| Cc1ccc(NC(=O)c2cc(S(=O)(=O)NC(C)(C)C)ccc2C)nc1 | 90.2% |
| O=C(NC1=NCCS1)c1sc2cc(F)ccc2c1Cl | 81% |
| Nc1ncnc2c1ncn2C[C@@H](O)[C@@H](O)C(=O)O | 63.7% |
| N#Cc1nc(-c2ccccc2F)oc1NCCc1ccccc1 | 94% |
| CN1CCN(c2nccc3[nH]c(-c4cccc(F)c4)cc23)CC1 | 66.3% |
| NCCC(O)C(=O)N[C@@H]1C[C@H](N)[C@@H](OC2O[C@H](CN)[C@@H](O)[C@H](O)[C@H]2O)[C@H](O)C1OC1O[C@H](CO)[C@@H](O)[C@H](N)[C@H]1O (stereo not given in full) | 93.8% |
| COc1nc2ccc(Br)cc2cc1[C@@H](c1ccccc1)[C@@](O)(CCN(C)C)c1cccc2ccccc12 | 7.23% |
